Laboratory results: PubChem BioAssay AID540259 (Broad Institute, 2011)
Results with a measured potency or affinity are listed apart. Active and inactive are the calls of the source.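 How the source made its calls: active means cell killing, meaning signal decrease, with fitted half-maximal dose at or below ten times the top valid tested dose; inconclusive means poor fit, or flat curve with 30 to 70% signal loss; inactive means the rest.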

Test: ATP-based viability loss in HeLa cells – cell-based, CellTiter-Glo luminescence, cherry-pick samples, cytotoxicity control for MITF activator project, dose response (AID 540259)
Conditions: 24 h; series mostly up to 35 µM

Structure (SMILES) | outcome
COc1c(C)cccc1C(=O)Nc1ccc(N2CCN(S(C)(=O)=O)CC2)cc1 | inactive
O=C(N/N=C/c1ccccc1C(F)(F)F)c1ccc(O)cc1 | inactive
COc1ccc(C(=O)CN2Cc3ccccc3C2=N)cc1 | inactive
ClCCn1cnc2c(SCc3ccccc3)ncnc21 | inactive
c1cnc2nc(-c3ccc4c(c3)OCO4)cn2c1 | inactive
Cc1ccc(O)c(-n2nc3ccccc3n2)c1 | inactive
CC(=O)N1N=C(c2ccc(C)cc2)OC1c1ccc(Br)cc1 (configuration not stated) | inactive
O=c1[nH]c(Cc2cccs2)nc2scc(-c3ccc(Cl)cc3)c12 | inactive
C/C(=C\c1ccc(N)cc1)c1nc2ccccc2[nH]1 | inactive
COC(=O)c1cc(-c2ccc(OC)cc2)n[nH]1 | inactive
Oc1[nH]c2ccccc2c1C=Nc1ccccc1 | inactive
CN(C)c1ccc(CSc2ccccc2)cc1 | inactive
Clc1ccc(-c2nc(C3CCCCC3)no2)cc1 | inactive
CCn1cnc2cc(NCc3ccccc3Cl)ccc21 | inactive
c1ccc(-c2ccc3[nH]ccc3c2)cc1 | inactive
CCC(C)NC(=O)c1cc(-c2ccc(OC)cc2)on1 (configuration not stated) | inactive
O=C(Nc1ccc2oc(-c3ccccc3)nc2c1)c1cccnc1 | inactive
Cn1c2ccccc2c(=O)c2cc(C#Cc3ccccn3)ccc21 | inactive
O=C(Nc1ccc(F)cc1Cl)c1ccc2c(=O)n3c(nc2c1)CCC3 | inactive

Structure (SMILES) | outcome
CC(=O)c1sc(NC(=O)c2ccccc2F)nc1-c1ccccc1 | inactive
O=C(Nc1cccnc1)c1cc(-c2ccc(Cl)cc2)on1 | inactive
O=C(NOCc1ccccc1)OCc1ccccc1 | inactive
Cc1ccc2c(CN3CCC(C)CC3)cc(=O)oc2c1C | inactive
Nc1ccc(-c2nnc(-c3ccc(N)cc3)o2)cc1 | inactive
O=C(Nc1ccccc1)N1CCC(c2ccccc2)C1 (configuration not stated) | inactive
O=C(O)c1ccc(/C=C/c2ccc3cccc(O)c3n2)cc1 | inactive
Cc1cccc(-c2noc(Cc3ccccc3)n2)c1 | inactive
O=C(NC1=NCCS1)c1ccc(Cl)s1 | inactive
Cc1ccc(-c2csc(NC(=O)c3ccc(Br)cc3)c2C(=O)O)cc1 | inactive
COC(=O)Cc1csc(Nc2ccccc2Cl)n1 | inactive
Cc1ccc(NC(=O)Nc2ccc3c(c2)OCO3)c(OC(F)F)c1 | inactive
CCCc1nc2ccc(NC(C)=O)cc2c(=O)n1Cc1ccc(Cl)cc1 | inactive
Cc1nn(-c2ccccn2)c2c1-c1nc(N)ncc1CC2 | inactive
COc1ccc(-c2c(C)nc3c(-c4ccsc4)cnn3c2N)cc1 | inactive
NC(=O)c1ccc(-c2noc(-c3cccc(Cl)c3)n2)cc1 | inactive
COc1cccc(C2Nc3ccccc3C(=O)N2c2ccc(F)cc2)c1O (configuration not stated) | inactive
COc1ccc(-c2cn3nc(C)c(C)nc3n2)cc1OC | inactive
